Consider 37 compounds from PubChem BioAssay (NCI).

About 79,000 compounds went through this panel and 15% of them were active in at least one assay; those are over-represented in the sample as a whole. Unmarked numbers belong to inactive results. Active and inactive are the calls of the source. No stated cut-off is given here; in the data, active means growth inhibition above about 70%; inactive means the rest.

A short description of assay [1]: NCI Yeast Anticancer Drug Screen. Data for the rad50 strain (AID 155).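 Further: 0% = growth of vehicle-only cultures of the same strain.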 To be noted: S. cerevisiae rad50 strain growth inhibition; at 50.0 µM; active compounds read high. In a few lines:
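Growth of the mutant yeast was measured after compound exposure and referenced to vehicle-treated cultures.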

A short description of assay [2]: NCI Yeast Anticancer Drug Screen. Data for the mec2-1 strain (AID 157). The settings on record: S. cerevisiae mec2-1 strain, at 50.0 µM, active compounds read high. Summed up:
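mec2-1 yeast strain, carrying an alteration in DNA damage repair or cell cycle control, was exposed to compounds; growth inhibition was measured relative to vehicle-treated controls.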

The nature of assay [3]: NCI Yeast Anticancer Drug Screen. Data for the sgs1 mgt1 strain (AID 161).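 Further: 0% = growth of cultures given vehicle only.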 The settings on record: S. cerevisiae sgs1 mgt1 strain, at 50.0 µM, active compounds read high. In a few lines:
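Yeast cells carrying a defined DNA-repair defect were exposed to test compounds. Growth inhibition was measured relative to vehicle-treated controls.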

Assay [4] is described as follows: NCI Yeast Anticancer Drug Screen. Data for the cln2 rad14 strain (AID 165).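 Further: 0% = growth equal to vehicle treated cultures.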 To be noted: S. cerevisiae cln2 rad14 strain, at 50.0 µM, active compounds read high. Summed up: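 Yeast carrying cln2 and rad14 alterations (cell cycle control and DNA damage repair) were exposed to compounds. Growth inhibition was measured against vehicle-treated controls.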
A short description of assay [5]: NCI Yeast Anticancer Drug Screen. Data for the bub3 strain (AID 167). To be noted: S. cerevisiae bub3 mutant strain, at 50.0 µM, active compounds read high. Summed up:
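Whole-cell yeast assay. The mutant strain was incubated with compounds, and growth inhibition was determined by comparison with vehicle-treated cells.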

Assay [6] in a line: NCI Yeast Anticancer Drug Screen. Data for the mlh1 rad18 strain (AID 175). The settings on record: S. cerevisiae mlh1 rad18 strain growth inhibition; at 50.0 µM; active compounds read high. In a few lines:
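Growth inhibition of the yeast strain was measured after compound exposure and expressed relative to vehicle-treated controls. The strain carries defined defects in DNA damage repair.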

Regarding `CC(C)COP(=O)(Cc1ccccc1)OCC(C)C`, the growth inhibition in assay [1] is 8.85%; in assay [2], 5.65%; in assay [3], -0.5%; in assay [4] it was 11.8%; in assay [5], 5%; in assay [6], -6.2%.
With `NC1CN2CCC1CC2` (configuration not stated), the growth inhibition in assay [1] was 9.35%; in assay [2], -7.65%; in assay [3], -14.6%; in assay [4], 11.8%; in assay [5] it was -8.55%; in assay [6], 1.15%.
Consider `C[As](C)(=S)[As](C)(C)=S`, for which the growth inhibition in assay [1] is 77.3% (active); in assay [2], 50.1%; in assay [3], 65.2%; in assay [4] it was 27.6%; in assay [5] it was 66.7%; in assay [6], 69.9%.
As for `CCOC(OCC)c1ccc(C(F)(F)F)cc1.[C-]#[O+].[C-]#[O+].[C-]#[O+].[Cr]`, the growth inhibition in assay [1] is 14.2%; in assay [2], 0.8%; in assay [3], 25.8%; in assay [4], 4.85%; in assay [5] it was 20.4%; in assay [6] it was 26.2%.
Take `COc1ccc2[nH]cc(CCN(C)C)c2c1`: the growth inhibition is 4.8% in assay [1]; -24.8% in assay [2]; 1.85% in assay [3]; 17.1% in assay [4]; -1.6% in assay [5]; -9.85% in assay [6].
Regarding `O=[N+]([O-])c1cc(S(=O)(=O)F)cc(Cl)c1S`, the growth inhibition in assay [1] was 98.9% (active); in assay [2], 99% (active); in assay [3] it was 98.8% (active); in assay [4] it was 90.5% (active); in assay [5], 98.8% (active); in assay [6], 98.8% (active).
Take `CSP(N)(=O)OC(C)C` (configuration not stated): the growth inhibition in assay [1] is -16.9%; in assay [2], 11.8%; in assay [3], -15.6%; in assay [4], -23.6%; in assay [5], -33.6%; in assay [6], 15.8%.
On to `CCOc1cc(CCNC)c2c(ccc3ccc(OC)c(O)c32)c1OC`, for which the growth inhibition is 27.2% in assay [1]; -0.4% in assay [2]; 4.75% in assay [3]; 26.9% in assay [4]; -7.2% in assay [5]; -36.8% in assay [6].
As to `CC1C(C)(C)P(=O)(Oc2cccc3cccnc23)C1(C)C` (configuration not stated), the growth inhibition in assay [1] was 83.3% (active); in assay [2] it was 64.7%; in assay [3] it was 84.5% (active); in assay [4], 64.6%; in assay [5] it was 99% (active); in assay [6] it was 57.2%.
As to `CC(Oc1ccc([N+](=O)[O-])cc1Cl)C(=O)Nc1ccc(S(=O)(=O)F)cc1` (configuration not stated), the growth inhibition was -12.8% in assay [1]; -14.4% in assay [2]; -9.4% in assay [3]; 4% in assay [4]; 0.2% in assay [5]; -12.6% in assay [6].
Turning to `CCCCP(CCCC)CCCC`, the growth inhibition in assay [1] is -10%; in assay [2], 0.95%; in assay [3], 4.15%; in assay [4], 19.2%; in assay [5], 51%; in assay [6] it was 19.6%.
For the compound `CCCCN1CCC2(C)c3cc(O)ccc3CC1C2CC` (configuration not stated), the growth inhibition in assay [1] is 6.8%; in assay [2] it was 9.5%; in assay [3], 4.4%; in assay [4] it was -46.6%; in assay [5] it was 11.3%; in assay [6] it was 12.7%.
Take `CC1CNCCN1c1ccc(Cl)cc1` (configuration not stated): the growth inhibition in assay [1] is 13.6%; in assay [2] it was -20.8%; in assay [3], 11.2%; in assay [4] it was 20.1%; in assay [5] it was 22.8%; in assay [6], 6.15%.
In the case of `O=C(OC12CCN(CC1)CC2)c1ccccc1`, the growth inhibition in assay [1] is -7.55%; in assay [2] it was 8.6%; in assay [3], 4.25%; in assay [4], -50.2%; in assay [5], 8.15%; in assay [6], 0.5%.
With `CCOP(=O)(OCC)/C(C#N)=C/c1cccn1C`, the growth inhibition in assay [1] is -0.95%; in assay [2], -32.7%; in assay [3], -44%; in assay [4], -17.2%; in assay [5], -21.8%; in assay [6], -7.35%.
For the compound `CCOC(=O)C(N)C[S][Sn]([CH3])([CH3])[Cl]` (configuration not stated), the growth inhibition in assay [1] was 19.1%; in assay [2], 21.8%; in assay [3], 20.6%; in assay [4], 18.2%; in assay [5], 21.7%; in assay [6], -26.6%.
As for `CCOP(=O)(OCC)Oc1ccncc1`, the growth inhibition in assay [1] is -2.8%; in assay [2] it was -0.3%; in assay [3], -7.6%; in assay [4], -4.25%; in assay [5], 7.75%; in assay [6], 4.1%.
`CO[C@H]1C[C@H](O[C@H]2CC[C@]3(C=O)[C@H]4CC[C@]5(C)[C@@H](C6=CC(=O)OC6)CC[C@]5(O)[C@@H]4CC[C@]3(O)C2)O[C@H](C)[C@H]1O`: the growth inhibition in assay [1] is 33.4%; in assay [2] it was -11.3%; in assay [3], 8.6%; in assay [4], 0.55%; in assay [5], -6.45%; in assay [6], 32.3%.
Turning to `CC(C)CCC1C(=O)NC(=O)NC1=O`, the growth inhibition is -0.2% in assay [1]; -6.15% in assay [2]; -15.4% in assay [3]; 8.1% in assay [4]; -4.05% in assay [5]; -1.15% in assay [6].
As to `O=C(Cc1ccc2c(c1)OCO2)c1cn(C(=O)Cc2ccc3c(c2)OCO3)c2ccccc12`, the growth inhibition in assay [1] was 18.7%; in assay [2], 5.9%; in assay [3], 5.4%; in assay [4], 14.8%; in assay [5] it was 0.35%; in assay [6] it was 26.4%.
In the case of `COc1ccc(CC(C)=O)cc1OC`, the growth inhibition in assay [1] is -10.9%; in assay [2], 6.8%; in assay [3], 19%; in assay [4], 36%; in assay [5], -24.1%; in assay [6], -5.9%.
On to `[N-]=[N+]=NC12CC3CC(CC(C3)C1)C2`, for which the growth inhibition in assay [1] was -9.7%; in assay [2] it was -6%; in assay [3], -7.45%; in assay [4], -9.35%; in assay [5], -25.6%; in assay [6], -20.2%.
On to `O=P1(N(CCCl)CCCl)Oc2ccc(Cl)cc2Sc2c(ccc(Cl)c2Cl)O1` (configuration not stated), for which the growth inhibition in assay [1] is 43.5%; in assay [2] it was 7.9%; in assay [3] it was 40.5%; in assay [4] it was 40.5%; in assay [5], 35.4%; in assay [6], 46.7%.
Take `ClCc1nc(-c2ccco2)no1`: the growth inhibition is 6.1% in assay [1]; 51.2% in assay [2]; 20.6% in assay [3]; -42.5% in assay [4]; 4.55% in assay [5]; 29.9% in assay [6].
Turning to `O=Cc1ccccc1O.[La]`, the growth inhibition was -7.9% in assay [1]; -28.1% in assay [2]; 14.1% in assay [3]; -5.45% in assay [4]; -7.7% in assay [5]; 2.15% in assay [6].
Regarding `CC(C)C(O)(C(=O)OCC1=CC[N+]2([O-])CCC(O)C12)C(C)O` (configuration not stated), the growth inhibition is -16.9% in assay [1]; -29.7% in assay [2]; -9.7% in assay [3]; 4% in assay [4]; -7.45% in assay [5]; -7.3% in assay [6].
Regarding `CC([Se])=Nc1ccc(Br)cc1`, the growth inhibition is 21.6% in assay [1]; 0.8% in assay [2]; -0.2% in assay [3]; -8.9% in assay [4]; -1.45% in assay [5]; 9.1% in assay [6].
Turning to `COc1nc(N2CCNCC2)nc2c1CCCC2`, the growth inhibition in assay [1] was 4.85%; in assay [2], -10.7%; in assay [3], -21.1%; in assay [4] it was 17.8%; in assay [5] it was -0.75%; in assay [6] it was -0.45%.
`NC(C/C=C/P(=O)(O)O)C(=O)O` (configuration not stated): the growth inhibition in assay [1] was -20.4%; in assay [2], -17.1%; in assay [3], -14.8%; in assay [4], 13.2%; in assay [5] it was 19.9%; in assay [6] it was -33%.
In the case of `CN1CN(c2ccccc2)C2(CCN(CCC3COc4ccccc4O3)CC2)C1=O` (configuration not stated), the growth inhibition in assay [1] was -15.4%; in assay [2], -10.3%; in assay [3] it was -10.1%; in assay [4] it was -1.4%; in assay [5] it was -4.45%; in assay [6], -1.35%.
For `O=S(=O)(C(Cl)Cl)C(Cl)(Cl)S(=O)(=O)C(Cl)Cl`, the growth inhibition in assay [1] was -11.4%; in assay [2] it was -53%; in assay [3] it was 5.8%; in assay [4], -40.2%; in assay [5], 5.1%; in assay [6] it was 13.1%.
In the case of `N#CCc1ccccc1.N#CCc1ccccc1.[C-]#[O+].[C-]#[O+].[C-]#[O+].[C-]#[O+].[W]`, the growth inhibition in assay [1] is -10.9%; in assay [2] it was -16.2%; in assay [3], -7.1%; in assay [4] it was -33.2%; in assay [5], -5.05%; in assay [6] it was -11.3%.
Take `CC(=O)O[C@H]1CC[C@]2(C)[C@H]3CC[C@]4(C)[C@@H](OC(C)=O)CC[C@H]4[C@@H]3[C@H](C=O)[C@]2(O)C1`: the growth inhibition was 7.9% in assay [1]; 4.35% in assay [2]; -8.6% in assay [3]; 4.25% in assay [4]; -0.75% in assay [5]; 8.7% in assay [6].
Regarding `COC12CC3(C)C(C4=CC(=O)OC4)CCC3(O)C3CCC4=CC(=O)CCC4(CO1)C32` (configuration not stated), the growth inhibition was -1.85% in assay [1]; -10.2% in assay [2]; -11.4% in assay [3]; 15.8% in assay [4]; -16.9% in assay [5]; 6.6% in assay [6].
For the compound `NNC(=O)CCC(N)C(=O)O` (configuration not stated), the growth inhibition in assay [1] is -20.3%; in assay [2] it was -18.4%; in assay [3], -35.3%; in assay [4], -11.8%; in assay [5], -17.4%; in assay [6], -49%.
As for `CC(C)CCN(CCc1ccccc1[N+](=O)[O-])CCC(C)C`, the growth inhibition is 12.1% in assay [1]; -7.45% in assay [2]; -8.7% in assay [3]; -36.9% in assay [4]; 44.1% in assay [5]; 38.6% in assay [6].
As to `ClCCN(CCCl)c1ccc(C=Nc2ccccc2)cc1`, the growth inhibition in assay [1] was 34.5%; in assay [2], 21.1%; in assay [3] it was 59.6%; in assay [4], 12.2%; in assay [5], 2%; in assay [6], 28.6%.
